Data taken from PubChem BioAssay AID1825 (The Scripps Research Institute Molecular Screening Center, 2009).
Among all 290,000 compounds or so, about 2,300 (0.79%) were called active. Only a selection was taken, and actives are over-represented in it overall. Values without a mark were called inactive. Rule as the data show it: active = inhibition above about 22%; inactive = the rest.

Experiment: cytotoxicity in IEC-6 intestinal epithelial cells, primary screen, cytotoxicity control for KLF5 inhibitor project, cell-based, luminescence (AID 1825);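 also: 0% = plate median of test compound wells and 100% = cytotoxic reference compound wells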
Conditions: IEC-6 cytotoxicity, luminescence viability; at 5 µM; hits give high values

| Compound | inhibition |
| --- | --- |
| CSc1ccc(/C=N\NC(=O)COc2ccc(Cl)cc2Br)cc1 | 7.1% |
| COc1ccc(C2CC(=O)Nc3cc(C)c(C)cc32)c(OC)c1OC (stereo unspecified) | 1.9% |
| Cc1nnc(NC(=O)Nc2ccc(Cl)c(Cl)c2)s1 | 4.3% |
| Cc1ccc(NS(=O)(=O)c2ccc(F)cc2)nc1 | 1.3% |
| O=C(Cc1ccccc1)Nc1ccc(NC(=O)c2cccnc2)cc1 | 0.2% |
| CC(C)[C@@H]1COC(c2cccc(C3=N[C@H](C(C)C)CO3)c2)=N1 | 2.1% |
| Cc1cccc(NS(=O)(=O)c2ccc(-c3cnc(C4CC4)o3)cc2)c1 | 77.2% (active) |
| CC(=O)Nc1ccc(Nc2ncnc3c2nnn3Cc2ccccc2Cl)cc1 | 1.1% |
| O=C(CNC(=O)c1ccc(Br)o1)Nc1ccccc1 | -1.9% |
| COc1ccccc1-c1nnc(NC(=O)c2ccc3ncsc3c2)o1 | 22.8% (active) |
| CC(NC(=O)COc1cccnc1[N+](=O)[O-])c1ccc(Cl)cc1Cl (stereo unspecified) | -1.6% |
| CSc1ncc(Cl)c(C(=O)Nc2cc(C)ccc2C)n1 | 4.1% |
| CN1C(=O)c2ccc(C(=O)Nc3ccc(Br)cn3)cc2C1=O | 5.5% |
| CC(C)(C)n1nnnc1C(c1ccccc1F)N1CCN(C(=O)c2ccco2)CC1 (stereo unspecified) | -4.7% |
| CC(C)c1ccc(/C=C2\NC(=O)NC2=O)cc1 | -2.7% |
| Cc1ccc(SCCC(=O)OCC(=O)Nc2ncc(Cl)cc2Cl)cc1 | -3.3% |
| CCCc1nc(NCc2ccc3c(c2)OCO3)c2nnn(Cc3ccccc3Cl)c2n1 | 0.3% |
| COc1ccc(/C=C/C(=O)Nc2ccc(C34CC5CC(CC(O)(C5)C3)C4)cc2)cc1OC | 18.5% |
| Cn1nccc1C(=O)NC1CCCc2c1cnn2-c1ccc(F)cc1F (stereo unspecified) | 31% (active) |
| CCOc1ccc(NC(=O)CC(Cc2ccc(Cl)cc2)C(=O)O)cc1 (stereo unspecified) | 5.3% |
| Cc1ccc(-n2c(SCC(=O)Nc3ncc(Cl)cc3Cl)nc3ccccc32)cc1 | 61.4% (active) |
| O=C(NCCOc1cccnc1)c1ccc(OC2CCN(Cc3ccccn3)CC2)cc1 | 99.8% (active) |
| Cc1cccc(C(=O)NCCCN(C)CCCNC(=O)c2cccc(C)c2)c1 | -0.9% |
| O=C(NCCc1ccccn1)c1cccnc1Oc1ccc(Cl)cc1 | 5% |

| Compound | inhibition |
| --- | --- |
| CC(C)[C@@H](C(=O)O)N(Cc1cccc(CN([C@H](C(=O)O)C(C)C)S(C)(=O)=O)c1)S(C)(=O)=O | -3.4% |
| Cc1ccc(N2C(=O)C(Cc3ccccc3)NC2=S)cc1 (stereo unspecified) | 24.6% (active) |
| CCOC(=O)C(=Cc1ccccc1OC)C(=O)OCC | -0.6% |
| Cc1cccc(/C=N/NC(=O)CNc2cccc3ccccc23)n1 | 37.6% (active) |
| CN(CC(=O)O)S(=O)(=O)c1ccc2oc3ccccc3c2c1 | -1.3% |
| CCOc1ccccc1CNS(=O)(=O)c1cc(-c2cc(C)no2)ccc1C | 2.7% |
| CCCC(=O)Nc1nc2ccc(NC(=O)c3c(F)c(F)c(OC)c(F)c3F)cc2s1 | 76.8% (active) |
| Cc1cc(-c2ccc(C)c(S(=O)(=O)NCCCN(Cc3ccccc3)C(C)C)c2)on1 | 6.1% |
| CC(C)c1cc(C(=O)N/N=C/C(Br)=C/c2ccccc2)n[nH]1 | 37.9% (active) |
| CN(C)c1ccc(/C=N\S(=O)(=O)c2ccccc2)cc1 | -2.3% |
| CCOC(=O)C1=C(c2ccc(OC)cc2)C(=O)c2ccccc2C1=O | -1.7% |
| Cc1ccccc1NC(=O)c1ccccc1NS(=O)(=O)c1cccc2cccnc12 | -2.7% |
| CCc1nn(CCCC(=O)Nc2ccc(C)c(C)c2)c(=O)c2cc3occc3n12 | -1.7% |
| COc1ccc(C23NCCN2C(=O)c2ccccc23)cc1 (stereo unspecified) | 1.3% |
| Cc1cccc(CS(=O)(=O)c2ncc(Cl)c(C(=O)Nc3ccc(F)cc3)n2)c1 | 77.4% (active) |
| O=C(CN1CCCCCC1)Nc1ccc(Cl)cc1F | 8.4% |
| Cc1ccc(OCC(=O)Nc2ccc(N3CCN(C(=O)c4ccco4)CC3)cc2)c(C)c1 | -14.8% |
| CCOc1cc(/C=N/Nc2cc(C)nc3ccc(C)cc23)ccc1O | -8.1% |
| Cc1[nH]c(C)c(S(=O)(=O)N2CCN(c3cccc(C(F)(F)F)c3)CC2)c1C(=O)N1CCCC1 | -1.3% |
| O=C(NCc1ccccc1)C(c1ccco1)N(C(=O)c1csnn1)c1ccccc1F (stereo unspecified) | 0.2% |
| COc1ccc(CC(=O)N/N=C(\C)c2ccccn2)cc1 | 2% |
| COc1cc(C(=O)NN(CCC#N)C2=NS(=O)(=O)c3ccccc32)cc(OC)c1OC | -4.2% |
| Cc1ccc(-c2nn(-c3ccccc3)cc2/C=C2\SC(=S)N(CCCCCC(=O)O)C2=O)o1 | -8.8% |
| CCOc1ccccc1N1CCN(C(=O)c2ccc3[nH]c(C)c(C)c3c2)CC1 | 36.2% (active) |

| Compound | inhibition |
| --- | --- |
| COc1cccc2cc(-c3cc(=O)oc4cc(C)c(O)cc34)oc12 | -3.7% |
| CC(C)CC(=O)N1CCN(Cc2ccccc2Br)CC1 | 1.6% |
| COc1cc(OC)cc(C(=O)N[C@H](C(=O)Nc2nc3ccccc3[nH]2)C(C)C)c1 | 18.7% |
| O=C(Nc1nnc(S(=O)(=O)N2CCOCC2)s1)c1cccc(Br)c1 | 0.3% |
| Cc1ccc(NC(=O)Cn2nnc(C(=O)NCc3ccco3)c2N)c(C)c1 | -1.1% |
| CCn1c(C)nc2c1C(=O)c1ccccc1C2=O | 22.2% (active) |
| COc1ccc(C(=O)NCC(=O)N/N=C/c2cccnc2)cc1 | 3.2% |
| COc1ccc(CN2CCC(n3nccc3NC(=O)CCCc3ccccc3)CC2)cc1C | 2.8% |
| CCC(C)(C)NC(=O)/C=C/c1cc(OC)c(OC)c(S(=O)(=O)N2CCc3ccccc32)c1 | -0.4% |
| COc1ccccc1NC(=O)c1ccc(N2CC3CC(C2)c2cccc(=O)n2C3)c(NC(=O)c2cccnc2)c1 (stereo unspecified) | 2.1% |
| C[N+](C)(C)CCNC(=O)c1cc[n+](Cc2ccccc2)c(/C=N/O)c1 | -6.3% |
| COc1cc2c(cc1O)[C@H](Cc1ccc(Oc3cc(C[C@@H]4NCCc5cc(OC)c(O)cc54)ccc3O)cc1)NCC2 | 1.5% |
| CCn1c(SCC(=O)NC2=NCCS2)nnc1C(C)NC(=O)c1ccccc1F (stereo unspecified) | 0.1% |
| Cc1cccc(C(=O)Nc2ccc(C(=O)N/N=C/c3cccc(C)n3)cc2)c1 | 1.5% |
| COc1cc2c(cc1OC)C(c1ccncc1)CC(=O)N2 (stereo unspecified) | 1% |
| COc1ccc(N(C(=O)CNC(=O)c2ccco2)C(C(=O)NCC2CCCO2)c2ccccc2)cc1Cl (stereo unspecified) | 4.1% |
| CC(=O)NC1=NN(C(C)=O)C(C)(CCS(=O)(=O)c2ccc(Cl)c(Cl)c2)S1 (stereo unspecified) | -1% |
| Cc1ccc(Oc2nc(-c3ccccn3)nc3ccccc23)cc1 | 8.9% |
| COc1ccc(C2=NOC(C(=O)NCc3ccco3)C2)cc1OC (stereo unspecified) | 43.3% (active) |
| CCOc1ccc(NC(=O)c2nc(SCC)ncc2Cl)cc1 | 12.7% |
| c1ccc(-n2nnnc2-c2cccnc2)cc1 | 4.3% |
| O=C(COc1ccc(Cl)cc1)Nc1ccc2oc(=O)ccc2c1 | -4.8% |
| COc1ccccc1N1CC(C(=O)Nc2nnc(SCC(=O)NCC3CCCO3)s2)CC1=O (stereo unspecified) | 5.1% |
| Cc1cc(C)nc(S/C=C/C(=O)c2ccccc2)n1 | 31.5% (active) |

| Compound | inhibition |
| --- | --- |
| Cc1oc2cc3oc(=O)ccc3cc2c1C | 3.1% |
| Cc1ccc(NS(=O)(=O)c2ccc(C)c(NC(=O)COc3ccc4ccccc4c3)c2)c(C)c1 | -2% |
| O=C1NC(Nc2nc3ccccc3s2)(C(F)(F)F)C(=O)N1C1CCCCC1 (stereo unspecified) | 28.2% (active) |
| CN(CCc1ccccn1)C1CCCN(S(=O)(=O)c2ccccc2Cl)C1 (stereo unspecified) | 5.5% |
| Cc1ccc(OCCOc2cccc(/C=N/NC(N)=O)c2)cc1 | 3.9% |
| CN(Cc1ccccc1)S(=O)(=O)c1nnc(NC(=O)c2ccccc2F)s1 | 4.7% |
| COc1ccccc1N1CCN(C(=O)c2cc(=O)c3cc(C)cc(C)c3o2)CC1 | 93.6% (active) |
| COc1ccccc1C(C)NC(=O)Cc1ccsc1 (stereo unspecified) | 1.9% |
| Cc1cc(C(=O)CCl)c(C)n1CC1COc2ccccc2O1 (stereo unspecified) | -0.4% |
| Cc1cc(C)nc(SCC(=O)c2ccc(Cl)cc2)n1 | -2.2% |
| Cc1ccc(-c2cc(=O)c3ccc(Cl)cc3[nH]2)cc1 | 0.6% |
| CCN(CC)c1ccc(NC(=O)c2ccc(Cl)nc2)cc1 | 55.7% (active) |
| COc1ccc(Nc2cc(C)nc(-n3nc(C)cc3C)n2)cc1 | 84.8% (active) |
| COC(=O)c1ccc(S(=O)(=O)N2CCc3ccccc3C2)cc1 | 1.8% |
| CN(c1ccccc1)S(=O)(=O)c1ccc(Cl)c(C(=O)OCC(=O)NCc2ccco2)c1 | -4.1% |
| COCCN1C(=O)C(=O)/C(=C(/O)c2ccc(S(=O)(=O)N3CCOCC3)cc2)C1c1ccc(OC)c(OC)c1 (stereo unspecified) | 5.3% |
| COc1cccc2sc(N(CCCN(C)C)C(=O)C(c3ccccc3)c3ccccc3)nc12 | 3.5% |
| O=C(COC(=O)c1cc(S(=O)(=O)N2CCCCC2)ccc1Cl)NCc1ccco1 | 6.2% |
| CCCCCCn1c(CN2CCCCC2)nc2c1c(=O)n(C)c(=O)n2C | -2.7% |
| COc1ccccc1Oc1ccc(N/C=C2/CCCC2=O)cc1 | -8.7% |
| COc1ccccc1/C=C/C(=O)NC1CC2CCC1C2 (stereo unspecified) | 4.4% |
| CSc1nnc2ccc(-c3ccc(C)cc3)nn12 | 23.2% (active) |
| Cn1cccc1/C=N/NC(=O)c1ccc(OC(F)(F)C(F)F)cc1 | 2.6% |
| CCCc1c(C(=O)N/N=C(\C)CCc2ccc(OC)cc2)nnn1-c1nonc1N | 1.1% |
